From PubChem BioAssay (NCI)
About 83,000 compounds went through this panel and 20% of them were active in at least one assay; those are over-represented in the sample as a whole.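 Cells were grown in 96-well plates and exposed to the test compound at a single concentration for 48 hours; results are reported as percent growth, with values below 10 considered active.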 Calls of active or inactive are those of the source.

How the values were obtained:
Test in all cases: NCI-60 one-dose screen, 48 h (100 = growth as untreated, 0 = no growth, -100 = all killed)
Conditions in all cases: 10 µM unless noted
[1] = system: HCT-15 colon
[2] = system: HT29 colon
[3] = system: SNB-75 CNS
[4] = system: SNB-19 CNS
[5] = system: U251 CNS
[6] = system: PC-3 prostate
[7] = system: SK-MEL-5 melanoma
[8] = system: UACC-62 melanoma
[9] = system: LOX IMVI melanoma
[10] = system: SK-MEL-28 melanoma
[11] = system: SK-MEL-2 melanoma
[12] = system: SN12C renal
[13] = system: UO-31 renal
[14] = system: TK-10 renal
[15] = system: ACHN renal
[16] = system: CAKI-1 renal
[17] = system: A498 renal
[18] = system: MOLT-4 leukemia
[19] = system: EKVX NSCLC
[20] = system: CCRF-CEM leukemia

Measured: growth

COCCn1cc(-c2nc(-c3cc4cccnc4n3CCOC)cs2)c2cc(OC)ccc21
inactive: [1] 17% | [2] 21.9% | [3] 62.6% | [4] 91.1% | [5] 69.8% | [6] 29.3% | [7] 36.7% | [8] 80.7% | [9] 15.4% | [10] 87.2% | [11] 71.6% | [12] 78.8% | [13] 61.9% | [14] 14% | [15] 68.3% | [16] 70.4% | [17] 66.8% | [18] 58.4%

COc1cc(-c2nc3cc(Cl)c(Cl)cc3[nH]2)ccc1OCC(=O)N=Nc1c(O)[nH]c2ccc([N+](=O)[O-])cc12
inactive: [1] 103% | [2] 110% | [3] 92.7% | [4] 43.9% | [5] 22% | [6] 56.5% | [7] 85.1% | [8] 95.2% | [9] 78.7% | [11] 102% | [19] 96.2% | [12] 81.2% | [13] 91.1% | [14] 124% | [15] 104% | [16] 97.2% | [17] 109% | [20] 21.6% | [18] 74.2%

Cc1ccc(Sc2oc(-c3ccc(C)cc3)nc2[P+](c2ccccc2)(c2ccccc2)c2ccccc2)cc1
inactive: [4] 14% | [5] 12.9% | [10] 17% | [14] 22.7%
active: [1] 0.625% | [2] 1.95% | [3] -23.6% | [6] 5.64% | [7] -97.7% | [8] -38.1% | [9] -69.3% | [11] -36% | [12] 3.64% | [13] -22.3% | [15] -6.75% | [16] -23.2% | [17] -40.5% | [20] -2.03% | [18] -25.9%

CC(C)n1cnc2c(=S)nc[nH]c21
inactive: [1] 102% | [2] 118% | [3] 117% | [4] 107% | [5] 98.9% | [6] 98.7% | [7] 103% | [8] 110% | [9] 93.7% | [11] 114% | [19] 98% | [12] 108% | [13] 92% | [14] 109% | [15] 93.7% | [16] 73.1% | [17] 127% | [20] 90.9% | [18] 56.6%

O=C(Cn1cc(CN2CCCCCC2)nn1)Nc1ccc2c(ccn2Cc2ccccc2)c1
active: [20] 1.87%
inactive: [1] 93.3% | [2] 70.5% | [3] 76.1% | [4] 98.8% | [5] 80.8% | [6] 82.2% | [7] 87% | [8] 96.9% | [9] 98.2% | [11] 93.2% | [19] 96.1% | [12] 101% | [13] 54.4% | [14] 92.2% | [15] 107% | [16] 87.6% | [17] 95.2% | [18] 89.9%

C=C(C)[C@@H]1CC[C@]2(C(=O)NCC#CCN3CCN(C)CC3)CC[C@]3(C)[C@H](CC[C@@H]4[C@@](C)(CCC#N)[C@H](C(=C)C)CC[C@]43C)[C@@H]12
inactive: [1] 20% | [3] 64.7% | [4] 78.2% | [5] 45.3% | [6] 35.5% | [7] 64.6% | [9] 10.4% | [11] 91.8% | [19] 52.1% | [12] 69.2% | [13] 51.6% | [14] 80.4% | [15] 70.8% | [16] 57.7% | [17] 57.5% | [20] 51.3% | [18] 10.9%
active: [2] -12.7% | [8] -8.49%

COc1ccc(-c2nc(SCC(C)C)nc(N/N=C\c3ccc(F)cc3)c2C#N)cc1
inactive: [1] 85.3% | [2] 90.5% | [3] 80% | [4] 81% | [5] 94.5% | [6] 84.9% | [7] 103% | [8] 88.6% | [9] 97.4% | [11] 104% | [19] 93.9% | [12] 78.6% | [13] 67.2% | [14] 81.5% | [15] 30.3% | [17] 74.4% | [20] 82.3% | [18] 88.2%

O=C1CC(N2C(=O)/C(=C/C(Cl)=C\c3ccc([N+](=O)[O-])cc3)SC2=S)C(=O)N1c1ccc(Cl)cc1 (stereo not drawn)
active: [1] -8.75% | [2] 4.25% | [5] 1.45% | [6] -5.48% | [9] -71.7% | [12] 4.02% | [13] -42.8% | [15] 1.2%
inactive: [3] 17.2% | [4] 17.4% | [7] 59.9% | [8] 16.4% | [11] 68.3% | [19] 32.3% | [14] 38% | [16] 23.5% | [17] 55% | [20] 11.4% | [18] 11.7%

CN(C)CCNc1nc2c3cc(Cl)ccc3nn2c2ccccc12
active: [17] -6.05%
inactive: [1] 41.2% | [2] 21.4% | [3] 83.5% | [4] 41.8% | [5] 49.5% | [6] 46.8% | [7] 56.1% | [8] 73.6% | [9] 25.9% | [11] 95.2% | [19] 49.8% | [12] 40.9% | [13] 28.2% | [14] 97.8% | [15] 22.7% | [16] 40.4% | [20] 47.1% | [18] 15.9%

CCCCCCCCn1ccc2cc(NC(=O)CN3CCN(c4nc(C)cc(Cl)n4)CC3)ccc21
inactive: [1] 77.1% | [2] 65.3% | [3] 87% | [4] 102% | [5] 92.8% | [6] 75.6% | [7] 91.1% | [8] 76.4% | [9] 99.6% | [11] 122% | [19] 93.6% | [12] 99.5% | [13] 58.9% | [14] 108% | [15] 98.1% | [16] 87.2% | [17] 109%
active: [20] -34.6% | [18] 4.97%

COc1cc(CNS(=O)(=O)c2ccc(C)cc2)ccc1OCc1cn(-c2ccc(F)cc2)nn1
inactive: [1] 92.5% | [2] 85.1% | [3] 81% | [4] 102% | [5] 97.3% | [6] 83.6% | [7] 56.7% | [8] 71.8% | [9] 102% | [11] 104% | [19] 80.3% | [12] 92.2% | [13] 63.9% | [14] 116% | [15] 93.2% | [17] 54.1% | [20] 79.9% | [18] 78.2%

CCOC(=O)c1nc(Nc2ccc(NC(=O)Nc3ccc(F)cc3)cc2)c2ccccc2n1
inactive: [1] 100% | [2] 106% | [3] 78.7% | [4] 98% | [5] 103% | [6] 103% | [7] 93.9% | [8] 101% | [9] 90.9% | [10] 105% | [11] 103% | [12] 99.4% | [13] 81% | [14] 120% | [15] 102% | [16] 91.1% | [17] 62% | [18] 98.5%

O=C(c1cc2ccccc2o1)c1nn(-c2ccccc2)/c(=N/N=Cc2cn(-c3ccccc3)nc2-c2cc3ccccc3oc2=O)s1
inactive: [1] 87.8% | [2] 107% | [3] 97.2% | [4] 101% | [5] 83.1% | [6] 93% | [7] 102% | [8] 97.2% | [9] 95.6% | [10] 114% | [11] 100% | [12] 113% | [13] 68.5% | [14] 107% | [15] 102% | [16] 79.1% | [17] 116% | [20] 92.8% | [18] 93.3%

Cc1ccc(-c2csc(NC(=O)CN3CCN(c4cc5c(cc4F)c(=O)c(C(=O)O)cn5C4CC4)CC3)n2)cc1
inactive: [1] 10.2% | [3] 20.1% | [4] 27.7% | [8] 19.1% | [10] 41% | [12] 16.4% | [13] 12.1% | [14] 15.9%
active: [2] 0.375% | [5] 7.62% | [6] 6.64% | [7] -26.4% | [9] 0.737% | [11] -13.5% | [15] 4.32% | [17] 7.69% | [20] 8.52% | [18] 4.51%

O=[N+]([O-])c1ccc(S(=O)(=O)N2CCN(C3=NS(=O)(=O)c4ccccc4N3c3ccccc3)CC2)cc1
inactive: [1] 109% | [2] 110% | [3] 90.2% | [4] 101% | [5] 101% | [6] 87.4% | [7] 90.7% | [8] 98.2% | [9] 97.2% | [11] 61.6% | [19] 102% | [12] 114% | [13] 76.8% | [14] 118% | [16] 84.6% | [17] 105% | [20] 125% | [18] 94.9%

COc1cccc(NC(=O)Cn2cc(CN3CCN(c4ccnc5cc(Cl)ccc45)CC3)nn2)c1
inactive: [1] 89.8% | [2] 98% | [3] 75.5% | [4] 88.7% | [5] 96.3% | [6] 67.4% | [7] 59.3% | [8] 75.8% | [9] 86.8% | [11] 106% | [19] 76.7% | [12] 92.1% | [13] 62% | [14] 104% | [15] 85% | [16] 78% | [17] 104% | [18] 50%
active: [20] -45.1%
